# Values without a mark were called inactive.
# Test system: Vero E6 infected with SARS-CoV-2
# Assay: inhibition of SARS-CoV-2 cytopathic effect; higher = more antiviral protection, active = above 15
# Conditions: 48 h
SMILES,inhibition of SARS-CoV-2 cytopathic effect (1 nM) [%],inhibition of SARS-CoV-2 cytopathic effect (8.33 nM) [%],inhibition of SARS-CoV-2 cytopathic effect (100 nM) [%],inhibition of SARS-CoV-2 cytopathic effect (833.33 nM) [%],inhibition of SARS-CoV-2 cytopathic effect (10000 nM)
CCNC(=O)/C=C/c1cccc(Br)c1 [cinromide],0.47,1.25,0.09,2.1,1.33%
CCCCNc1c(C(=O)OCC)c(C)nc2c1cnn2CC [tracazolate],-0.41,1.49,-0.22,-2.81,-1.99%
CCN[C@H]1CN(CCCOC)S(=O)(=O)c2sc(S(N)(=O)=O)cc21 [brinzolamide],0.37,-1.59,-2.91,-1.67,-2.11%
CC(=O)N1CCN(C)CC1 [1-acetyl-4-methylpiperazine],4.74,3.75,3.95,4.36,-0.21%
Cc1nc2ccc(NC(=O)Nc3ccnc4cccnc34)cc2o1,0.35,0.06,2.76,-0.56,-0.97%
C=CCCCCCCCCC(=O)[O][Zn][O]C(=O)CCCCCCCCC=C [zinc-undecylenate],0.73,0.52,-0.83,0.72,2.73%
COCC(=O)O[C@]1(CCN(C)CCCc2nc3ccccc3[nH]2)CCc2cc(F)ccc2[C@@H]1C(C)C [mibefradil],-2.83,0.22,-2.5,-0.56,62.1% (active)
CC(=O)c1c(C)c2cnc(Nc3ccc(N4CCNCC4)cn3)nc2n(C2CCCC2)c1=O [palbociclib],2.16,0.47,-4.3,-0.35,5.01%
C[C@@H]1O[C@@H](OC[C@H]2O[C@@H](Oc3c(-c4ccc(O)c(O)c4)oc4cc(O)cc(O)c4c3=O)[C@H](O)[C@@H](O)[C@@H]2O)[C@H](O)[C@H](O)[C@H]1O [rutin],1.54,1.59,5.75,0.96,-5.92%
O=C(O)C1=CCCNC1 [guvacine],2,5.07,3.21,6.87,6.39%
CC(C)c1nc(N(C)S(C)(=O)=O)nc(-c2ccc(F)cc2)c1/C=C/[C@@H](O)C[C@@H](O)CC(=O)O [rosuvastatin],-0.46,0.22,-2.09,-3.33,-2.75%
CS(=O)(=O)OCCCCOS(C)(=O)=O [busulfan],-2.94,-4.62,-3.55,-3.78,-4.14%
CNC[C@H](O)[C@@H](O)[C@H](O)[C@H](O)CO [meglumine],-10,-10.3,-6.44,-11.4,-10.1%
O=C(Nc1ccccc1)N[C@H]1C[C@H](C(=O)O)Nc2cc(Cl)cc(Cl)c21,-0.64,-2.48,0.61,-0.05,0.62%
Cn1cnc2c1c(=O)[nH]c(=O)n2C [theobromine],-1.8,1.86,1.32,1.3,-1.36%
N[C@@H](Cc1ccc(O)cc1)C(=O)NCC(=O)NCC(=O)O,1.38,0.88,1.16,1.07,0.4%
CN(C)CCc1c[nH]c2ccc(CS(=O)(=O)N3CCCC3)cc12 [almotriptan],-0.13,1.33,-0.24,0.04,-2.87%
CCc1nc(-c2cccc(C)c2)c(-c2ccnc(NC(=O)c3ccccc3)c2)s1,1.89,-0.27,-3.38,-1.52,-4.97%
O=C(O)C(=O)Nc1cccc(-c2nnn[nH]2)c1 [acitazanolast],-1.24,-0.89,-0.76,-1.09,-0.46%
CC(CCc1ccc(O)cc1)NCCc1ccc(O)c(O)c1 (stereo not given) [dobutamine],-0.38,-2.55,-1.12,-2.15,-0.94%
